HPGD block: inhibitors of human 15-hydroxyprostaglandin dehydrogenase (HPGD). Potency, µM, inactives show top-dose activity change, negative = inhibition, usual class: inhibitors. purified HPGD, NADH fluorescence kinetic, PGE2 substrate. P15428. actives 4.3% (n = 150,000)
Target sequence (P15428 whole entry, looked up): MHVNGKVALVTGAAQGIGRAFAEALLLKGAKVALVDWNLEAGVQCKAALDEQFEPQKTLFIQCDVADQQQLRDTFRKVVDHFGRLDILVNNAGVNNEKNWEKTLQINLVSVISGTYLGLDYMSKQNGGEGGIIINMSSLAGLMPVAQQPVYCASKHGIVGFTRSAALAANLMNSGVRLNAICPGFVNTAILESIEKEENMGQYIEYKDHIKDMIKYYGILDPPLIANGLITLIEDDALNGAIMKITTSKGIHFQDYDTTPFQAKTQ
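NADH formation kinetics: reaction with 30 uM PGE2 and 1 mM NAD+ (final), 20 nM enzyme, Tris-HCl pH 8 with Tween 20, after 15 min compound preincubation at room temperature. Fluorescence change, last versus first of five reads.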
Tau fibril FP: blocks human tau fibril formation measured by polarization | actives 0.39% (n = 280,000) | Potency, µM (doses to about 57.7 µM), without a hit: top-dose activity, negative = inhibition, most hits filed as inhibitors | K18 P301L tau heparin fibrillization, Alexa594 FP, 6 h | P10636 | AID 1468; active means well fitted curve in the direction sought with a large enough effect; inconclusive means small, poorly fitted or top-dose-only effect, or another doubt; inactive means no such curve, though single readings can be large; an effect the other way counts as inactive or inconclusive; further: nearly all actives have a fitted effect of over 55% in size
Target sequence (P10636 561-689 P618L limits assumed): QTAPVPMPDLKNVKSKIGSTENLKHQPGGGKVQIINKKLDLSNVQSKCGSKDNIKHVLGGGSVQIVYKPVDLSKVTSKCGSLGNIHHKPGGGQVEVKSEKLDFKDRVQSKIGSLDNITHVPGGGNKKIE
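Recombinant K18 P301L […], labeled with Alexa 594 at 0.24 uM over 15 uM unlabeled; heparin inducer 20 uM final; 37 C, 6 hr; FP endpoint.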
ALDH1A1 inh: blocks purified human ALDH1A1 activity | P00352 | Purified ALDH1A1, NADH fluorescence, propionaldehyde substrate | Potency, µM (top dose mostly 75.3 µM), for inactives: top-dose activity, negative = inhibition, usual class: inhibitors | actives 7.3% (n = 220,000) | AID 1030;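 further: plate controls were no enzyme wells and a reference inhibitor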
Tau ThT inhib: inhibitors of human tau fibril formation, thioflavin T binding; P10636; recombinant tau K18 P301L, heparin-induced fibrillization, ThT fluorescence; Potency, µM (titrated, usually from 57.4 µM), inactives show top-dose activity, negative = inhibition, hits mostly inhibitors; actives 2.1% (n = 270,000); AID 1460; active means well fitted curve in the direction sought with a large enough effect; inconclusive means small, poorly fitted or top-dose-only effect, or another doubt; inactive means no such curve, though single readings can be large; an effect the other way counts as inactive or inconclusive; further: nearly all actives have a fitted effect of over 55% in size
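Tau K18 P301L fragment (15 uM unlabeled plus 0.24 uM Alexa 594-labeled) in 100 mM sodium acetate pH 7 with compound, fibrillization induced by 20 uM heparin for 6 hr at 37 C. Thioflavin T (30 uM) added, fluorescence read after 1 hr (ex 450, em 510 nm).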
Tau fluor cs: counter-screen for tau fibril formation inhibitors; actives 0.93% (n = 280,000); Potency, µM (highest dose often 57.7 µM), inactives show top-dose activity change, negative = decrease; tau K18 P301L Alexa594 fluorescence, heparin fibrillization; active means well fitted curve in the direction sought with a large enough effect; inconclusive means small, poorly fitted or top-dose-only effect, or another doubt; inactive means no such curve, though single readings can be large; an effect the other way counts as inactive or inconclusive; further: nearly all actives have a fitted effect of over 55% in size
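Human tau K18 P301L (15 uM unlabeled, 0.24 uM Alexa 594-labeled) in 100 mM sodium acetate pH 7 with 20 uM heparin, 6 hr at 37 C. ThT 30 uM added, 1 hr ambient; Alexa 594 FP and total fluorescence read at 555/632 nm.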
JMJD2E inh: JMJD2E (human) inhibition; B2RXH2; JMJD2E catalytic domain, FDH-coupled NADH fluorescence (FDH is formaldehyde dehydrogenase); Potency, µM (series often up to 57.1 µM), without a hit: at the top dose activity change, negative = inhibition, actives largely listed as inhibitors; actives 1.6% (n = 230,000);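 further: 0% = wells with enzyme and -100% = buffer wells without enzyme; nearly all actives have a fitted effect of over 50% in size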
* marks the source's active call; other numbers are inactive results; ? = inconclusive; . = not tested or not shown; [ ] = another dose, or the depositor's remark. This is a sample that favours compounds with a hit; in the whole collection about 9.9% have one here. Unless noted, the call rests on the fitted dose curve; in most records, active means well fitted inhibition curve with a large enough effect (not every such curve was filed as active); inconclusive means small, poorly fitted or top-dose-only effect, or another doubt; inactive means no such curve, though single readings can be large or run the other way. Unless noted, on the % scale 0 is the no-effect control and ±100 the full control effect; potency means the concentration at half of the fitted maximal effect.

SMILES | HPGD block | Tau fibril FP | ALDH1A1 inh | Tau ThT inhib | Tau fluor cs | JMJD2E inh
Cc1cc(C(=O)NCc2cccs2)c(C)o1 | 15.8µM* | ? | -9.5% | ? | -23.8% | -1.4%
Cn1nc(-c2ccc(C(=O)Nc3ccc(F)cc3)cc2)c2ccccc2c1=O | . | ? | ? | 1.9% | -17.3% | ?
CCOc1ccc(NC(=O)CN2CCC(n3cnc4cc(F)ccc43)CC2)cc1 | . | 3.0% | ? | -12.0% | -10.1% | 4.1%
O=Cc1[nH]c2ccccc2c1N(C(=O)CCl)c1ccc([N+](=O)[O-])cc1 | . | ? | 7.94µM* | 15.8µM* | ? | -5.4%
COc1cc([N+](=O)[O-])cc(/C=N/NC(=O)c2ccc(NC(=O)c3ccc(C)cc3)cc2)c1O | . | 15.4% | 1.0% | 2µM* | ? | 6.2%
CCOc1ccc(-n2c(=O)c3c(C)c(C)sc3n(CC(=O)C(C)(C)C)c2=O)cc1 | . | -11.0% | . | -18.5% | -28.1% | .
CC(C)OC(=O)Nc1ccc2c(c1)N(C(=O)CCN1CCOCC1)c1ccccc1CC2 | . | 9.1% | 2.1% | -2.3% | 4.4% | -3.2%
COc1cc(/C=N/NC(=O)CCn2nnc3ccccc32)ccc1O | -5.0% | 10.5% | 11.7% | -2.3% | 3.4% | -7.4%
CC(C)c1ccc(OCc2cc(=O)n3c(-c4ccccc4)csc3n2)cc1 | . | -0.2% | . | -10.2% | -18.5% | .
CCOC(=O)NCc1ccc(Cl)c(Cl)c1 | 1.5% | -2.6% | 5.9% | -12.1% | -8.8% | 2.2%
Cc1nonc1C1CCCN1C(=O)c1cc(COc2ccc(F)cc2Cl)on1 (stereo not given) | . | 5.7% | ? | -2.7% | -17.8% | -1.9%
FC(F)(F)c1ccccc1NC(=S)N/N=C1\CC2CC=CC12 (stereo not given) | . | -0.7% | 7.94µM* | 6.5% | -5.3% | 9.9%
CN1CCN(C(=O)c2ccc(-n3cccc3)cc2)CC1 | 14.1µM* | 2.2% | 3.8% | -2.0% | 6.6% | 3.3%
CC(Cc1ccccc1)NC(=O)CSc1nc2nc3c(cc2c(=O)n1-c1ccccc1)COC(C)(C)C3 (stereo not given) | -8.7% | -9.5% | 1.58µM* | -2.9% | -3.5% | -3.8%
COc1ccc2c(c1)CCc1c(C(=O)N(C)c3ccccc3)noc1-2 | . | ? | ? | ? | -17.4% | -5.0%
COc1ccc(CCNC(=O)C2CC2)cc1OC | -10.2% | 4.5% | 1.8% | 0.0% | 0.0% | 4.8%
CCc1cnc2c(c1SCc1c(F)cccc1Cl)c(=O)n(C)c(=O)n2C | . | -6.6% | . | -8.6% | -5.8% | .
Cc1nn(-c2ccc(F)cc2)c(Cl)c1/C=C/C(=O)OCC(=O)Nc1c(F)c(F)c(F)c(F)c1F | -8.7% | -13.7% | 1.3% | -5.3% | -14.3% | 11.3%
O=C(NC1CCCC1)C(c1ccncc1)N(Cc1cccs1)C(=O)c1csnn1 (stereo not given) | -18.2% | ? | 3.55µM* | ? | ? | ?
COC(=O)c1ccc(NC(=O)C2CCCO2)cc1 (stereo not given) | ? | -4.6% | -1.0% | -11.5% | -5.6% | 3.7%
COc1cccc(-c2ccc(=O)n(CC(=O)Nc3ccc(C(=O)N4CCCC4)cc3)n2)c1 | 12.6µM* | 1.3% | ? | -10.2% | -6.3% | 1.0%
CCc1nnc(NS(=O)(=O)c2ccc(N=Cc3c(C)[nH]n(-c4cccc(Cl)c4)c3=O)cc2)s1 | 12.6µM* | 3.2% | ? | ? | -12.6% | 5.2%
CSc1ccc(S(=O)(=O)NCc2ccc(Cl)cc2Cl)cc1 | -7.4% | -2.6% | 25.1µM* | -19.9% | ? | -0.9%
O=C1C2CCC(C2)[C@@H]2CCCCN12 (stereo not given in full) | -12.1% | -5.1%[126 µM] | ? | -3.7%[126 µM] | -4.5%[126 µM] | .
Cc1ccc(NC(=S)NCc2cccs2)cc1 | 28.2µM* | -8.7% | -6.7% | -9.9% | -8.8% | -2.3%
O=C(NC1CCCCC1)C(c1ccc2ncccc2c1)N(Cc1ccc2c(c1)OCO2)C(=O)c1cccs1 (stereo not given) | -14.1% | -4.4% | 5.01µM* | -15.4% | -7.8% | -4.2%

Bioassay records (PubChem)
